“And” between values parts separate entries of the source, which are not always exact repeats. Equal entries are not always repeated. Hit rate of the full screen: of about 16,000 compounds, about 5,800 (36%) were called active. Not shown: some 23% with an inconclusive outcome. Calls come from the whole dose curve; as a rule, active = well fitted curve in the direction sought with a large enough effect; inconclusive = small, poorly fitted or top-dose-only effect, or effect the other way; inactive = no such curve, though single readings can be large or run the other way. Some of the results follow. More than one record can exist for a structure, and the calls need not agree.

For orientation: AC50 means the concentration at which the activity in the assay is half-maximal.
% is set by controls: 0 for no effect and ±100 for the full control effect.

In the test the target is Cytochrome P450 2C19 (Homo sapiens) (UniProt P33261). The test can be described thus: Cytochrome panel assay with activity outcomes. As to conditions: recombinant CYP, pro-luciferin dealkylation, luminescence, p450-cyp2c19; series mostly up to 57.1 µM.
Sequence of Cytochrome P450 2C19 (Homo sapiens) (P33261 whole entry, looked up): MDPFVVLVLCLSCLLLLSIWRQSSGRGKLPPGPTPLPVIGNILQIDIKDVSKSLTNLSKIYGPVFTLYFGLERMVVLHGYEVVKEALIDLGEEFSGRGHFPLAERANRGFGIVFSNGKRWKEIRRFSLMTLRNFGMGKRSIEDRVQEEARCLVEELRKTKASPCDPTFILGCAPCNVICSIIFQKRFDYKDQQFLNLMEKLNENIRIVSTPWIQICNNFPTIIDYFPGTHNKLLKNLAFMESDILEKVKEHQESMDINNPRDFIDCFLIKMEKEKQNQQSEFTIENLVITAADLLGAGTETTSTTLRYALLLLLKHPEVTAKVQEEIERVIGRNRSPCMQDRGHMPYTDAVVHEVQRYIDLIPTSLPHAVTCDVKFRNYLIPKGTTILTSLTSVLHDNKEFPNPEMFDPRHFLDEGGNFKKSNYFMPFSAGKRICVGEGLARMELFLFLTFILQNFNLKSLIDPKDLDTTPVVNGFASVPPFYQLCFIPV
For the compound `Cc1ncn(-c2ccccc2O)c1C`, the activity, negative = inhibition is -11% [at 11.4 µM] (inactive).

As to `CCN(CC)CCN1c2ccccc2Sc2ccc3ccccc3c21`, the AC50 was 1 µM (active).

As for `O=C(c1ccccc1)[C@H](Nc1ccc2ccccc2c1)c1ccccc1`, the AC50 is 1 µM (active).

For `CCOC(=O)C1(S(=O)(=O)c2ccc(Cl)cc2)CCN(Cc2ccc(Cl)cc2)CC1`, the AC50 is 2.24 µM (active).

Take `CC1CCN(CC(=O)N2c3ccccc3Sc3cc4ccccc4cc32)CC1`: the concentration at half-maximal activity (AC50) was 3.16 µM (active).

For the compound `Cc1c(NC(=O)CN2C(=O)C3C4C=CC(C4)C3C2=O)c(=O)n(-c2ccccc2)n1C` (configuration not stated), the AC50 result was “inactive”.

Turning to `CC(=O)O[C@]1(C(C)=O)CC[C@@H]2[C@@H]3C=C(Cl)C4=CC(=O)[C@H]5C[C@@H]5[C@]4(C)[C@H]3CC[C@]21C`, the AC50 result is “inactive”.

In the case of `Nc1ncnc(N(c2ccccc2)C2CCCCC2)c1[N+](=O)[O-]`, the AC50 result is “inactive”.

`Cc1cc2nnc(SCC(=O)OC(C)C)n2c2ccccc12`: the concentration at half-maximal activity (AC50) was 7.94 µM (active).

As for `COc1cccc(Cn2c(=O)c(-c3cccs3)nc3cnc(Nc4cccc(OC)c4)nc32)c1`, the AC50 entry is “inactive”.

Regarding `CN[C@]1(C)[C@H]2CC[C@@H](C2)C1(C)C`, the AC50 result is “inactive”.

As for `COc1ccc(C(=O)N2CCC3(CCCN(C)C3)CC2)cc1`, the AC50 entry was “inactive”.

Take `CC(O)(CS(=O)(=O)Cc1ccc(Cl)cc1)C(=O)Nc1cccc(C(F)(F)F)c1` (configuration not stated): the AC50 is 7.94 µM (active).

For the compound `CCN(CC)[C@@H](C)CN1c2ccccc2Sc2ccccc21`, the AC50 result was “inactive”.

With `CCOC(=O)CN1C(=O)Nc2ccc(Br)cc2C1c1ccccc1` (configuration not stated), the AC50 was 3.98 µM (active).

`Nc1nc2ncc(CNc3ccc(C(=O)N[C@@H](CCC(=O)O)C(=O)O)cc3)nc2c(=O)[nH]1`: the AC50 entry was “inactive”.

Regarding `Cc1cc(NC(=O)COC(=O)c2ccc(S(=O)(=O)N3CCCc4ccccc43)cc2)no1`, the AC50 was 4.47 µM (active).

Consider `CC(=O)N1CCC[C@@]2(CCN(c3ccccc3)C2)C1`, for which the AC50 entry was “inactive”.

Turning to `COc1cccc([C@@H]2Oc3ccc(OC)cc3/C(=N/O[C@@H](C)c3cc(-c4c(C)cc(C)cc4C)no3)[C@@H]2O)c1`, the AC50 was 1.58 µM (active).

With `O=C(NC(=S)NNC(=O)c1cccs1)c1ccco1`, the AC50 result was “inactive”.

For `N[C@@H](C(=O)O)c1ccc(C(=O)O)c(C(=O)O)c1`, the AC50 is 316 nM (active) and inactive and 3.16 µM (active).

For `Cc1ccccc1C(C(=O)NCc1ccccc1)N(Cc1ccco1)C(=O)c1ccccn1` (configuration not stated), the AC50 is 3.55 µM (active).

Regarding `CCCCCCCCCCCCCCCCCC(=O)O[C@H](CC(=O)O)C[N+](C)(C)C`, the AC50 entry is “inactive”.

On to `Cc1ccc(C(=O)c2c[nH]c(C(=O)NCCCN3CCOCC3)c2)cc1`, for which the AC50 result was “inactive”.

Turning to `Oc1cccc(-c2nc3c4c(ncn3n2)-c2ccccc2CC42CCCC2)c1`, the AC50 is 25.1 µM (active).

`CC1=C(C(=O)Nc2ccccc2)C(c2ccco2)NC(=S)N1` (configuration not stated): the AC50 was 35.5 µM (active).

Turning to `CC(C)CCN1C(=O)c2ccc(-c3nc4ccccc4c(=O)o3)cc2C1=O`, the AC50 was 14.1 µM (active).

As to `Cc1cc(=O)oc(C)c1C(=O)NCCCN1CCN(c2ccc(F)cc2)CC1`, the AC50 entry was “inactive”.

Consider `Nc1ncnc2c1ncn2[C@@H]1CCCO1`, for which the AC50 entry was “inactive”.

Turning to `N[C@@H](CO)C(=O)O`, the AC50 entry is “inactive”.

For `Cc1nn(C(C)C(=O)N2CCc3ccccc32)c(C)c1[N+](=O)[O-]` (configuration not stated), the AC50 is 11.2 µM (active).

Take `CCN(Cc1ccccc1)Cc1cccc([N+](=O)[O-])c1`: the AC50 was 5.62 µM (active).

For `Cc1[nH]nc(-c2ccc(O)cc2O)c1-c1ccc(Cl)cc1`, the AC50 is 0.282 µM (active).

Turning to `Cc1ccc(-c2cc(C(=O)NN=C3CCCC3)c3ccccc3n2)cc1`, the AC50 was 28.2 µM (active).

For `CCn1ccnc1C[C@@H]1COc2ccccc2O1`, the concentration at half-maximal activity (AC50) was 10 µM (active).

For the compound `Cn1c(N)c(N=Nc2ccc(S(N)(=O)=O)cc2)c(=O)n(C)c1=O`, the activity, negative = inhibition is 76% [at 11.4 µM] (inactive).

As for `CC[n+]1c(P(=O)([O-])c2ccccc2)[nH]c2ccccc21`, the AC50 result is “inactive”.

For `COc1cccc(-c2nc(NCc3cccnc3)c3ccccc3n2)c1`, the AC50 was 25.1 µM (active).

Turning to `CCOc1ccc(NC(=O)N(C2CCCCC2)C(C)c2ccncc2)cc1` (configuration not stated), the AC50 is 7.08 µM (active).

On to `CCc1cc2c(nc1CC)CCN(CC/C(C)=N/O[C@@H](C)c1cn([C@@H]3COC[C@@H]3O)nn1)C2`, for which the activity, negative = inhibition was 14.6% [at 11.4 µM] (inactive).

`COc1ccccc1CN1CCCC2(CCN(C(=O)c3c(C)noc3C)CC2)C1`: the AC50 result was “inactive”.

On to `CC[C@H](C)[C@@H]1O[C@]2(CC[C@@H]1C)C[C@H]1C[C@H](CC=C(C)[C@@H](O[C@@H]3C[C@H](OC)[C@H](O[C@@H]4C[C@H](OC)[C@H](O)[C@H](C)O4)[C@H](C)O3)[C@@H](C)C=CC=C3CO[C@@H]4[C@@H](O)C(C)=C[C@@H](C(=O)O1)[C@]34O)O2`, for which the AC50 entry is “inactive”.

In the case of `COc1cc(N)c(Cl)cc1C(=O)NC1CCN(Cc2ccccc2)CC1`, the AC50 entry is “inactive”.

`CCOC(=O)C1CCCN(C(=O)CCCOc2cc(=O)n(C)c3ccccc23)C1` (configuration not stated): the AC50 is 6.31 µM (active).

`O=C(O)c1cc(-c2ccc3cc4c(cc3c2)OCO4)nc2ccccc12`: the activity, negative = inhibition is 35.1% [at 11.4 µM] (inactive).

With `CC(C)(Oc1ccc([C@@H]2CC2(Cl)Cl)cc1)C(=O)O`, the AC50 entry is “inactive”.

For the compound `CS(=O)(=O)c1ccc([C@H](O)[C@H](CO)NC(=O)C(Cl)Cl)cc1`, the activity, negative = inhibition is -51.5% [at 25.6 µM] (inactive).

As for `COc1c(Cl)cc(Cl)cc1CNCCNCCO`, the AC50 entry was “inactive”.

For the compound `CCOC(=O)C1=C[C@@]2(CC)CCCN3CCc4c(n1c1ccccc41)[C@H]32`, the AC50 result was “inactive”.

In the case of `CN(C)[C@H]1C(=O)C(C(=O)NCN2CCCC2)=C(O)[C@]2(O)C(=O)C3=C(O)c4c(O)cccc4[C@](C)(O)[C@H]3C[C@H]12`, the activity, negative = inhibition was -26.1% [at 11.4 µM] (inactive).

In the case of `CCOC(=O)c1ccc(NC(=O)C2(c3ccc(OC)cc3)CCOCC2)cc1`, the AC50 was 2.24 µM (active).

As to `CC(=O)N1CCN(S(=O)(=O)c2ccccc2)C1c1ccccc1` (configuration not stated), the AC50 was 11.2 µM (active).

As to `Fc1ccc(-c2cnc(-c3cccs3)o2)cc1`, the AC50 was 6.31 µM (active).

Take `COc1ncc2nc(-c3cc(F)cc(F)c3)c(=O)n(-c3ccccc3)c2n1`: the AC50 entry was “inactive”.

Consider `C[C@@H](C(=O)NCCF)[C@H]1C[C@]1(C)[C@H](NC(=O)OCc1ccccc1)c1ccccc1`, for which the AC50 is 1.26 µM (active).

Take `O=c1c(CCc2ccccc2)nc2cncnc2n1-c1ccccc1`: the AC50 is 10 µM (active).

On to `Cc1c(Br)c([N+](=O)[O-])nn1C(C)C(=O)Nc1nccs1` (configuration not stated), for which the AC50 is 10 µM (active).

In the case of `Cc1noc(C)c1C(=O)N1CCC[C@@]2(CCN(c3ncccn3)C2)C1`, the AC50 entry was “inactive”.

For the compound `COc1cc2c(cc1OC)-c1cc3ccc(OC)c(OC)c3c[n+]1CC2`, the AC50 result was “inactive”.

Turning to `CCn1c2ccccc2c2cc(NC(=O)C/C(C)=N/NC(=O)c3ccccc3N)ccc21`, the AC50 is 2.24 µM (active).

As to `CC(Cc1ccccc1)C(=O)NCc1ccccn1` (configuration not stated), the AC50 entry is “inactive”.

Regarding `O=S(=O)(c1ccccc1)N1CCN(c2cc(-c3ccccc3)nc3ncnn23)CC1`, the AC50 is 11.2 µM (active).

Turning to `O=c1c(-c2ccccc2)nc2cnc(N3CCOCC3)nc2n1CCc1ccccc1`, the AC50 entry was “inactive”.

As to `C[C@@H](CN1c2ccccc2Sc2ccccc21)N(C)C`, the AC50 result was “inactive”.

On to `O=C(O)CN(CCN(CC(=O)O)CC(=O)O)CC(=O)O.[Mn]`, for which the activity, negative = inhibition is -2.62% [at 11.4 µM] (inactive).

Take `OCCN(C=NC1=NN(c2cccc(C(F)(F)F)c2)CC1)CCO`: the AC50 entry is “inactive”.

Regarding `Cc1cccc(N(CC(=O)NCCSCc2ccco2)S(=O)(=O)c2ccccc2)c1`, the AC50 is 2.51 µM (active).

For the compound `Nc1ncnc2c1ncn2C[C@@H](O)C(=O)O`, the activity, negative = inhibition is -17.6% [at 11.4 µM] (inactive).

On to `CCn1cc(C(=O)O)c(=O)c2cc(F)c(N3CCNCC3)nc21`, for which the AC50 entry was “inactive”.

Take `O=C(NCc1ccccc1)c1onc(CSc2ccc(F)cc2)c1C(=O)NCCCN1CCOCC1`: the half-maximal activity concentration (AC50) is 12.6 µM (active).

In the case of `Cn1c2c(c(=O)n(C)c1=O)[C@@H]1c3c(ccc4ccccc34)OC[C@@H]1CO2`, the AC50 is 14.1 µM (active).

With `CCCN(CCC)C(=O)[C@@H](CCC(=O)O)NC(=O)c1ccccc1`, the AC50 entry is “inactive”.

`CC(=O)N[C@@H](C(=O)O)C(C)(C)SN=O`: the AC50 result was “inactive”.

As to `CN1CC(c2ccccn2)C2(SC(=S)N(Cc3ccccc3)C2=O)C12C(=O)Nc1ccccc12` (configuration not stated), the AC50 was 1.12 µM (active).

As to `Cc1ccc(S(=O)(=O)Nc2ccccc2C=O)cc1`, the AC50 is 5.01 µM (active).

For `Cc1cccc(C)c1NC(=O)CCN1C(=O)C2C3CCC(C3)C2C1=O` (configuration not stated), the AC50 entry was “inactive”.

`Cc1cccc(Cn2ncc(Cl)c(Cl)c2=O)c1`: the AC50 was 8.91 µM (active).

For `CO[C@H]1COC(=O)[C@H](C)NC(=O)C/C=C\[C@@H](C)[C@@H](NS(=O)(=O)c2ccc(C)cc2)COC(=O)[C@H](OCc2ccccc2)/C=C\[C@@H]1C`, the activity, negative = inhibition is 6.49% [at 11.4 µM] (inactive).

For `CN(C)CCNc1nc2c(c(=O)n(C)c(=O)n2C)n1C`, the activity, negative = inhibition is -4.31% [at 11.4 µM] (inactive).

For the compound `COc1cccc(Cn2c(=O)c(CCc3ccccc3)nc3cnc(OC)nc32)c1`, the AC50 is 15.8 µM (active).

For `COc1ccc(CCn2c(=N)c(C(=O)NCc3ccco3)cc3c(=O)n4ccccc4nc32)cc1`, the AC50 is 11.2 µM (active).

On to `O[C@@](CCN1CCCCC1)(c1ccccc1)C1CCCCC1`, for which the AC50 result was “inactive”.

Regarding `CCC/C=C(\CCC)C(NC(=O)c1ccc(C(F)(F)F)cc1)c1ccccc1` (configuration not stated), the AC50 was 10 µM (active).

For `O=C(CCCN1CCC(O)(c2cccc(C(F)(F)F)c2)CC1)c1ccc(F)cc1`, the AC50 entry is “inactive”.

Regarding `Cc1oc(-c2ccccc2)cc1C(=O)Nc1ccc(N(C)C)cc1`, the AC50 is 5.62 µM (active).

Regarding `CN(C)Cc1ccccc1-c1cc(NCc2ccccc2)ncn1`, the AC50 entry was “inactive”.

Take `c1ccc(SC(Sc2ccccc2)c2ccc3c(c2)OCO3)cc1`: the AC50 was 0.0316 µM (active).

`C=CCSc1nc(C)cc(/C=C\c2ccccc2)c1C#N`: the AC50 is 5.62 µM (active).

Turning to `CC1CCN(C(=S)c2ccc(O)cc2)CC1`, the AC50 is 3.55 µM (active).

On to `CCn1c2ccccc2c2cc(/C=N/n3cn[nH]c3=S)ccc21`, for which the concentration at half-maximal activity (AC50) was 3.55 µM (active).

In the case of `CCC/C=C(\CCC)C(NS(=O)(=O)c1ccc(C(F)(F)F)cc1)c1ccccc1` (configuration not stated), the AC50 is 0.398 µM (active).

`COc1ccc(OCc2nnc(SCC(=O)O)n2N)cc1`: the AC50 entry is “inactive”.

On to `COc1ccc(C2=NOC(C(=O)NCCN3CCOCC3)C2)cc1` (configuration not stated), for which the AC50 result is “inactive”.

For `CCOc1cc(C)ccc1OCc1nnc(SCC(=O)c2cccc([N+](=O)[O-])c2)n1C`, the AC50 is 14.1 µM (active).

With `CCC(Sc1nc(=O)cc(N)n1CCc1ccccc1)C(=O)Nc1ccccc1C#N` (configuration not stated), the AC50 is 11.2 µM (active).

As to `Cc1cccc(C(=O)NCN2CCN(c3ccccc3C#N)CC2)c1`, the AC50 entry is “inactive”.

For `CCCC(=O)Nc1nnc(SCC(=O)NCc2cccs2)s1`, the AC50 is 14.1 µM (active).

The values above are taken from PubChem BioAssay AID1851 (National Center for Advancing Translational Sciences (NCATS), 2009).
